Data on 36 molecules can be found in ChEMBL document CHEMBL3433997, “St. Jude Leishmania screening dataset” (2016).

Assay type in all cases: functional
Assay [1] addresses Solute carrier family 2, facilitated glucose transporter member 1 (Homo sapiens) (UniProt P11166). The assay is described as follows: ST_JUDE_LEISH: Cytotoxicity at 2uM final concentration against transgenic Leishmania Mexicana promastigotes LmGLUT1 that are glucose transport deficient and complemented with the human glucose transporter GLUT1. Activity is measured by DNA content using SYBR green in vitro.

Assay [2] addresses Hexose transporter 1 (Plasmodium falciparum) (UniProt O97467). The assay is described as follows: ST_JUDE_LEISH: Cytotoxicity at 2uM final concentration against transgenic Leishmania Mexicana promastigotes LmPfHT that are glucose transport deficient and complemented with the Plasmodium falciparum hexose transporter. Activity is measured by DNA content using SYBR green in vitro.

The target of assay [3] is Glucose transporter (Leishmania mexicana) (UniProt O61059). Description: ST_JUDE_LEISH: Cytotoxicity at 2uM final concentration against transgenic Leishmania Mexicana promastigotes LmGT2 that are glucose transport deficient and complemented with the L. Mexicana glucose transporter 2. Activity is measured by DNA content using SYBR green in vitro.

Where “and” joins values, the source holds several entries; their conditions need not be identical. Equal values may be shown once.

Sequence of Solute carrier family 2, facilitated glucose transporter member 1 (Homo sapiens) (P11166 whole entry): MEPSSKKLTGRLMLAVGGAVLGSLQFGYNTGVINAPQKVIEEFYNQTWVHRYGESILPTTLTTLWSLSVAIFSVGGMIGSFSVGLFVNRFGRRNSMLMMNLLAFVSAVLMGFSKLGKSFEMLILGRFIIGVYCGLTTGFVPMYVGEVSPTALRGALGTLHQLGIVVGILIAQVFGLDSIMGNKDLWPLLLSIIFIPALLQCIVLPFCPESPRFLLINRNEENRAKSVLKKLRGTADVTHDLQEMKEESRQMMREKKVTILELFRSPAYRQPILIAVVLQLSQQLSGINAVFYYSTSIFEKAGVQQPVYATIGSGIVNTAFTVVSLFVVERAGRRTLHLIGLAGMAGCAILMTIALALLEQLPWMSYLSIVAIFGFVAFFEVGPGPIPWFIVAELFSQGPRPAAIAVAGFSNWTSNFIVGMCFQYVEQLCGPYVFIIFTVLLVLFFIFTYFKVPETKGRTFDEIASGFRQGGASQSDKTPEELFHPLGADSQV

For the molecule `COc1ccccc1N1CCN(Cc2c(NC(C)=O)sc(C)c2C)CC1`, the inhibition in assay [1] was found to be 0.73%; in assay [2], 0.56%; in assay [3], 1.44%.
The like results for `COc1ccc(-c2cncc3ccc(C(=O)NCc4ccncc4)nc23)cc1` were, in that order, 6.53%, 4.27% and 2.69%.
For the molecule `COc1cc2c(c(OC)c1[N+](=O)[O-])C=CC1(O2)N(C)c2ccc([N+](=O)[O-])cc2C1(C)C` (stereo not drawn), the results for the inhibition in assay [1], in assay [2] and in assay [3] were 4.19%, 0.99% and 1.36%, respectively.
The like results for `Cc1cccc2nc(-c3ccc(-c4ccc(CN5CCN(CC6CCCN(C)C6)CC5)cc4)s3)[nH]c12` (stereo not drawn) were, in that order, 8.45%, 21.1% and 8.04%.
On the same counts, the results for `CC(C)(CNC(=O)C1CCN(CCOc2ccc(Cl)cc2)CC1)c1nc(-c2ccc(Cl)c(O)c2)c(-c2ccncc2)[nH]1` are 0.46%, 1.55% and -0.21%.
On the same counts, the results for `CCCCCCn1c(Sc2ccc(C#N)c([N+](=O)[O-])c2)nnc1-c1ccc(Cl)cc1` are 5.74%, 7.85% and 2.57%.
With `CCOc1cc(/C=N/Nc2nc3ccccc3[nH]2)ccc1OCc1ccc([N+](=O)[O-])cc1`, the inhibition in assay [1] is 5.62%; in assay [2] it was 4.53%; in assay [3], 4.41%.
For the molecule `O=[N+]([O-])c1cccc(CNC2CCN(Cc3ccc4ccccc4c3)CC2)c1`, the results for the inhibition in assay [1], in assay [2] and in assay [3] were 19%, 12.4% and 10.9%, respectively.
The like results for `CCOC(=O)c1ccc(NC(=O)Nc2cccc(-c3cccc(-c4nc5cc(F)ccc5[nH]4)c3)c2)cc1` were, in that order, 0.68%, 2.75% and 3.67%.
In the case of `Cc1c(-c2cccc(C(C)(C)NCCCN3CCCCC3)c2)cnc(N)c1C`, the values for the inhibition in assay [1], in assay [2] and in assay [3] were -0.39%, -0.25% and 0.62%, respectively.
For the molecule `COc1ccc2nccc([C@@H](O)CN3CCC(NC(=O)c4cccc(C(=O)c5ccccc5)c4)CC3)c2c1`, the inhibition in assay [1] is -1.15%; in assay [2], 0.28%; in assay [3], 0.47%.
On the same counts, the results for `O=C(Nc1cccc(-c2nn3ncccc3c2-c2ccnc(Nc3ccc(N4CCOCC4)cc3)n2)c1)c1c(F)cccc1F` are 10.7%, 16.6% and 6.47%.
Consider `Oc1ccc2c(c1CNC1CCCCC1)CCCC2`, for which the inhibition was 5.27% in assay [1], 3.89% in assay [2] and 4.96% in assay [3].
The like results for `CCCC(C)NC[C@@H](O)[C@H](Cc1ccccc1)NC(=O)c1cc(C2CCCC2)cc(N2CCCCS2(=O)=O)c1` (stereo partly drawn) were, in that order, 3.4%, 3.66% and 2.98%.
On the same counts, the results for `O=C(Nc1cccc(CN2CCCN(Cc3ccsc3)CC2)c1)c1ccc(-c2ccccc2)cc1` are 2.55%, 3.01% and 1.6%.
On the same counts, the results for `Cc1cc(N)c2cc(NC(=O)c3ccc4ccccc4c3)ccc2n1` are 3.68%, 4.64% and 3.57%.
As to `COc1cccc(NC(=O)NC2CCN(c3ccnc(Nc4cc(OC)c(OC)c(OC)c4)n3)C2)c1` (stereo not drawn), the figures for the inhibition in assay [1], in assay [2] and in assay [3] were 1.18%, -1.6% and 5.86%, respectively.
Take `Cc1ccccc1N1CCN(c2ccc(C(=O)Nc3ccccc3)cc2)CC1`: the inhibition in assay [1] is -0.27%; in assay [2], 0.69%; in assay [3] it was 1.33%.
Take `C[C@@H](Oc1cc(-n2cnc3cc(SCCN4CCN(C)CC4)ccc32)sc1C(N)=O)c1ccccc1Cl`: the inhibition in assay [1] was 35.4%; in assay [2] it was 40.9%; in assay [3] it was 23.6%.
In the case of `Cc1nc(C)c(-c2ccc(Oc3ccc(OC(F)(F)F)cc3)cc2)c(O)c1I`, the inhibition in assay [1] is -0.28%; in assay [2] it was 0.69%; in assay [3], -1.65%.
For `Cc1nnc2c(NC(=O)/C=C/c3ccc(OC(F)(F)F)cc3)cc3cc(Cl)ccc3n12`, the results for the inhibition in assay [1], in assay [2] and in assay [3] were 0.28%, 0.28% and 0.55%, respectively.
With `COc1ccc(C[C@H](N)C(=O)N[C@H]2[C@@H](O)[C@H](n3cnc4c(N(C)C)ncnc43)O[C@@H]2CO)cc1`, the inhibition was 3.7% and 0.1% in assay [1]; 1.9% and 3.79% in assay [2]; 3.16% and 2.8% in assay [3].
On to `CCOc1ccc(-c2cc3nc(C4CCNCC4)c(C(=O)Nc4ccc(C)cc4Cl)cn3n2)cc1`, for which the inhibition is 4.75% in assay [1], -0.08% in assay [2] and 1.29% in assay [3].
`CN(c1ccc2c(c1)nc(Nc1cc(C(C)(C)C)on1)n2C)c1ccnc(Nc2ccc(CS(C)(=O)=O)cc2)n1`: the inhibition in assay [1] is -1.02%; in assay [2], 0.41%; in assay [3], -1.74%.
`CN1CCN(c2ccnc3ccc(NC(=O)Cc4ccc5ccccc5c4)cc23)CC1`: the inhibition was found to be 0.96% in assay [1], 2.53% in assay [2] and 2.12% in assay [3].
As to `CN(C)CCNCc1cccc(-c2ccc3c(Nc4ccc(F)cc4Cl)ccnc3c2)c1`, the inhibition was determined as 3.59% in assay [1], 3.29% in assay [2] and 5.03% in assay [3].
On the same counts, the results for `O=C(O)CCSc1ncnc2[nH]cnc12` are -2.53%, -2.15% and -2.15%.
The like results for `Cc1ccc2c(c1)NCC21CCN(C[C@@H](O)C2CCN(c3cc(C#N)ccn3)CC2)CC1C` (stereo partly drawn) were, in that order, -1.68%, 0% and -3.72%.
On the same counts, the results for `Cc1cccc2nc(-c3ccc(-c4cccc(CN5CC(C)OC(C)C5)c4)s3)[nH]c12` (stereo not drawn) are 7.69%, 6.31% and 4.91%.
With `CCN(CC)c1ccc(C(=O)Cn2ccc(=N)cc2)cc1`, the inhibition was 1.35% in assay [1], -0.06% in assay [2] and 0.82% in assay [3].
Turning to `COc1ccc2nccc([C@@H](O)CN3CCC(NCc4nc5c(OCc6ccccc6)cccc5[nH]4)CC3)c2c1`, the inhibition in assay [1] was 4.97%; in assay [2], 3.37%; in assay [3], 4.99%.
On the same counts, the results for `COc1ccc(CC(=O)Nc2ccc(Nc3nc(C)cc(N4CCCC4)n3)cc2)cc1` are 46%, 51.5% and 16.1%.
On the same counts, the results for `Cc1ccc(S(=O)(=O)Nc2ccc(Nc3nccc(Nc4cccc5[nH]ncc45)n3)cc2)cc1` are 1.77%, 2.62% and 0.3%.
On the same counts, the results for `CCCc1cc(NC2CCN(C)CC2)nc(Nc2ccc(C)cc2)n1` are 5.35%, 3.28% and 2.46%.
Consider `COc1ccc2[nH]cc(C3CCN(CCCCCNC(=O)c4ccc(-c5ccccc5)cc4)CC3)c2c1`, for which the inhibition was 4.24% in assay [1], 3.36% in assay [2] and 2.9% in assay [3].
On the same counts, the results for `CCNc1cc(C(=O)N[C@@H](Cc2ccccc2Cl)[C@H](O)CNC2CCCCC2)cc(N2CCCCS2(=O)=O)c1` are 0.03%, 0.45% and -2.07%.
